A selection: hits, their analogues and other compounds. The true share with any hit is near 3.8%.
rTrxR1 inhibitor – rat TrxR1 inhibition. O89049. recombinant rTrxR1, NADPH fluorescence consumption, selenite substrate. Potency, µM (top dose mostly 114 µM), without a hit: top-dose activity change, negative = inhibition, hits mostly inhibitors. actives 1% (n = 390,000). AID 588453; also: potency is read from the fitted curve at half-maximal effect; nearly all actives have a fitted effect of over 65% in size
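Rat TrxR1 (90 nM in the dispensed reagent) was pre-reduced with 400 uM NADPH for 5 min at room temperature, then incubated with compound for 15 min. After 400 uM selenite was added, NADPH fluorescence (Ex 340/Em 450 nm) was followed for 8 min.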
TrxR1 substrate – substrates of rat thioredoxin reductase 1 | AID 588456 | actives 0.01% (n = 390,000) | purified TrxR1 substrate turnover, NADPH consumption readout | Potency, µM (doses to about 114 µM), for inactives: top-dose activity change, negative = substrate turnover; also: potency is read from the fitted curve at half-maximal effect; nearly all actives have a fitted effect of over 50% in size
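Rat TrxR1, dispensed at 90 nM, was prereduced with 400 uM NADPH (final) for 5 min at ~22 deg C, then incubated with compound 15 min before 400 uM selenite. A first-read NADPH fluorescence drop versus no-compound background flagged substrates.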
VDR inhibitor – blocks the human vitamin D receptor; P11473; VDR-SRC2-3 peptide fluorescence polarization, 2 h; Potency, µM, for the others: max response, negative = inhibition, usual class: inhibitors; actives 0.93% (n = 400,000); AID 504847; also: potency is read from the fitted curve at half-maximal effect
Target sequence (P11473 whole entry, looked up): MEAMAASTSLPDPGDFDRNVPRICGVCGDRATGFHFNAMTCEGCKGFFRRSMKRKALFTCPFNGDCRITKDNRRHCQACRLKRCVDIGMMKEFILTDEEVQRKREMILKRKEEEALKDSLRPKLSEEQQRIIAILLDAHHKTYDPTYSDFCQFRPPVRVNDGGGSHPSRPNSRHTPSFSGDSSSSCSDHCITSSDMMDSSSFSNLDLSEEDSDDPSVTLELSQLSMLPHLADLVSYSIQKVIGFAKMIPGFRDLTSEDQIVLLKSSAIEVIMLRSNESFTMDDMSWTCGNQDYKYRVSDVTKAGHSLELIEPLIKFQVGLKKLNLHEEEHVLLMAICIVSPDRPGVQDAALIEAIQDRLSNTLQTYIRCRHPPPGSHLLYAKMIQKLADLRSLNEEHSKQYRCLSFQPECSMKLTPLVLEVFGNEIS
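VDR–SRC2-3 interaction, FP format. Cmpds 23 nl via pintool, brief spin, 2 h ambient incubation.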
Sfp inh – inhibitors of Bacillus subtilis Sfp phosphopantetheinyl transferase. Q9F4F7. Biochemical Sfp PPTase activity, qHTS. Potency, µM, for inactives: largest response in the series, negative = inhibition, usual class: inhibitors. actives 3.5% (n = 310,000);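 also: the enzyme is Sfp with the accession as filed and its product quenches rhodamine fluorescence; potency is read from the fitted curve at half-maximal effect; 0% = enzyme reaction without inhibitor and -100% = no enzyme wells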
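Step 1, compound plus 15 nM Sfp-PPTase, 15 min, room temperature. Step 2, add rhodamine-CoA (5 uM) and BHQ-2-YbbR (12.5 uM). Step 3, read 525/598 nm fluorescence at 0 and 30 min.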
GLS inhibitor – glutaminase GLS (human) inhibition; O94925; GLS enzymatic activity, qHTS titration; Potency, µM (highest dose often 45.5 µM), without a hit: at the highest dose activity change, negative = inhibition, usual class: inhibitors; actives 0.21% (n = 410,000); also: potency is read from the fitted curve at half-maximal effect
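Compounds were pin-transferred onto hKGA, after which L-glutamine (1 mM solution) and a detection mix of glutamate oxidase, HRP and Amplex Red were added. Initial and 30 min RT fluorescence reads were collected.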
KAT2A inh – inhibitors of human GCN5L2 histone acetyltransferase. Q92830. GCN5L2 HAT assay, ThioGlo1 CoA-SH fluorescence. Potency, µM (top dose mostly 58.9 µM), inactives show at the highest dose activity change, negative = inhibition, hits mostly inhibitors. actives 0.21% (n = 390,000); also: potency is read from the fitted curve at half-maximal effect
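Enzyme at 20nM final was mixed with library compounds for 15 min at room temperature. Peptide H3(1-25) at 75uM, acetyl-CoA at 70uM and ThioGlo1 at 50uM were then added. Plates were read immediately and after 20 min (Ex340nm/Em540nm).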
Sfp PPTase conf – confirmation of Bacillus subtilis Sfp PPTase inhibitors. Sfp PPTase enzymatic assay, qHTS titration. Potency, µM (top dose mostly 114 µM), inactives show at the highest dose activity change, negative = inhibition, actives largely listed as inhibitors. actives 79% (n = 380). shares compounds with Sfp inh. AID 2701;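 also: potency is read from the fitted curve at half-maximal effect; plate controls were uninhibited Sfp reaction for no effect and no enzyme control for full effect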
Target sequence (Q9F4F7 whole entry, looked up): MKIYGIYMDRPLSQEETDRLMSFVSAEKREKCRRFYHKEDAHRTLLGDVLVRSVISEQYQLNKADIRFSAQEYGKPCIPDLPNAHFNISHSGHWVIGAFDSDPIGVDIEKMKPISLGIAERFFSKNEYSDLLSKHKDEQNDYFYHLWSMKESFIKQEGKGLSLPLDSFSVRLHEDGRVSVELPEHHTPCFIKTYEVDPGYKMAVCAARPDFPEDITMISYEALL
Sfp PPTase gel – Inhibits B. subtilis Sfp phosphopantetheinylation; shares compounds with Sfp inh; purified Sfp, gel-based phosphopantetheinylation read-out; Potency, µM, most hits filed as inhibitors; actives 20% (n = 210); AID 2707;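 active = potency below 100 µM; inconclusive = dose-dependent response but potency above 100 µM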;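 also: band intensities scaled against SCH202676 control wells before curve fitting; potency is an IC50 for inhibitors of Sfp transfer activity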
Active calls of the source: *; i = inactive; ? = inconclusive; . = no result given; ! = not active in a repeat; [ ] = dose if it differs, or a comment. Unless noted, calls follow the shape of the dose curve; as a rule, active = well fitted curve in the direction sought with a large enough effect; inconclusive = small, poorly fitted or top-dose-only effect, or another doubt; inactive = no such curve, though single readings can be large; an effect the other way counts as inactive or inconclusive. Unless noted, % is scaled to controls: 0 for no effect and ±100 for the full control effect.

SMILES | rTrxR1 inhibitor | TrxR1 substrate | VDR inhibitor | Sfp inh | GLS inhibitor | KAT2A inh | Sfp PPTase conf | Sfp PPTase gel
O=C(CN1C(=O)CC(c2ccco2)Sc2ccccc21)Nc1ccccc1F (stereo not drawn) | 25µM* | 2% | 79µM* | 16µM* | 2% | -6% | 21µM* | .
COc1cc2cc(Oc3ccc4ccc(=O)oc4c3)c(=O)oc2cc1OC1OC(COC(=O)CC(C)(O)CC(=O)O)C(O)C(O)C1O (stereo not drawn) | -28% | 36% | -27% | 4% | ? | -7% | . | .
COc1ccc(/C=N/Nc2nc(-c3cccc(S(=O)(=O)N4CCCC4)c3)cs2)cc1OC | -13% | -5% | 7% | -17% | -4% | -5% | . | .
Cc1ccc(C(=O)NC(=S)Nc2ccc(-c3ccc(CO)o3)cc2)cc1 | 12%[57.1 µM] | -5% | 3% | 7.1µM* | 2% | -26% | 8.3µM* | .
O=C(COc1ccccc1Cl)NCc1ccco1 | -2% | 10%[0.457 µM] | -12% | 7% | 14% | -1% | . | .
COc1cccc(NC(=O)Nc2cccs2)c1 | -9% | 2% | -2% | 11µM* | 18% | 0% | 30µM* | i
CC(Cc1ccc(O)c(O)c1)(NN)C(=O)O (stereo not drawn) | . | . | . | 50µM* | . | . | 47µM* | i
CCc1ccc(CNc2ccc(O)cc2)cc1 | ? | -11%[57.1 µM] | 22µM* | 11µM* | 24% | -20% | 37µM* | i
CCN(CC)c1ccc(/C=N/NC(=O)C(O)(c2ccccc2)c2ccccc2)o1 | . | . | . | 7.1µM* | . | -4% | 12µM* | .
COC(=O)c1sc2ccccc2c1N | -7% | 143% | -28% | 14µM* | 4% | -10% | 47µM* | .
CCCn1nnc(NC(=O)c2ccc(Br)cc2)n1 | 20%[57.1 µM] | 10%[57.1 µM] | -3% | 6% | 6% | 1% | . | .
Cc1ccc(C(O)(CCN2CCCCC2)c2ccccc2)cc1 (stereo not drawn) | -45% | -11% | -19% | 7% | -1% | 3% | . | .
CN(CCCN1c2ccccc2CCc2ccccc21)CC(=O)c1ccc(Cl)cc1 | . | . | 40µM* | 50µM* | -15% | -10% | 37µM* | i
CCN1C(=O)[C@H]2[C@H]3CN=C(SCc4ccc(Cl)cc4)N3[C@@](CC)(C(=O)OC)[C@H]2C1=O | -13% | -8% | 7% | . | 17% | 0% | . | .
CCc1nnc(NC(=O)C2CCCCC2)s1 | 20% | 5% | 9% | 32µM* | -5% | -6% | . | .
CSc1ccccc1NC(=O)CN1CCCCC1C (stereo not drawn) | -1%[57.1 µM] | 4%[57.1 µM] | -4% | 0% | 12% | 3% | . | .
Cc1ccc(CCNS(=O)(=O)c2ccc(C)cc2)cc1 | 2% | -8% | 30% | 3% | . | -9% | . | .
Cc1ccc(NC(=S)N2CCC(c3ccc(C)cc3)C2)cc1 (stereo not drawn) | 13% | 5% | ? | 32µM* | -21% | -18% | 37µM* | ?
COC1=CC(=O)C(C(=O)c2ccccc2)=CC1=O | . | . | 32µM* | 40µM* | . | -14% | . | .
C(=C\c1c[nH]c2ccccc12)/c1cc[n+](C2CCCCC2)cc1 | -16% | 0% | . | . | . | . | . | .
CCN(CC)c1ccc(NC(=O)COC(=O)CSc2ccc(Br)cc2C)cc1 | -25% | -18% | -5% | 3.5µM* | 23% | -16% | ? | ?
CC(C)C(c1nnnn1Cc1ccc(F)cc1)N1CCN(c2ccc(O)cc2)CC1 (stereo not drawn) | -2%[57.1 µM] | -6%[57.1 µM] | 3% | 16µM* | 35% | 19% | 47µM* | .
CCOc1cc(CNc2ccc(N(C)C)cc2)cc(Br)c1OCC(=O)NC(C)(C)C | ? | -13% | ? | 3.5µM* | 40% | -2% | ? | ?
CC(C)(C)Cc1nnc(NC(=O)CSc2ccccc2)s1 | 2% | 0% | 28µM* | 14µM* | -26% | -29% | 7.4µM* | .
CN(C)S(=O)(=O)c1ccc2c(c1)nnn2CCNC(=O)Nc1ccc(Br)cc1 | 10%[57.1 µM] | 2%[57.1 µM] | 10% | . | 3% | 30% | . | .
SMILES | rTrxR1 inhibitor | TrxR1 substrate | VDR inhibitor | Sfp inh | GLS inhibitor | KAT2A inh | Sfp PPTase conf | Sfp PPTase gel
O=C(O)c1ccccc1Cc1nc2cc(Cl)ccc2c(=O)[nH]1 | 19%[57.1 µM] | -8% | -16% | 24% | -2% | 0% | . | .
Cc1cc2ccccc2n1CCNC(=O)c1ccc(Br)o1 | 10µM* | 13%[57.1 µM] | 79µM* | 13µM* | -3% | -1% | 24µM* | .
Cc1nc2ccccc2nc(=O)c1NNc1ccccc1 | -10% | -9% | 10% | -6% | ? | -5% | . | .
CCOc1ccc(OCC)c(NC(=O)CN2CCN(c3cc(C)ccc3C)CC2)c1 | 26% | 7% | -2% | 5.6µM* | 17% | -7% | -12% | i
CCC(C(=O)Nc1nc(C)cs1)c1ccccc1 (stereo not drawn) | 18%[57.1 µM] | 10%[57.1 µM] | ? | 17% | 39% | -2% | . | .
O=C(O)CCC(=O)Nc1sc2c(c1C(=O)Nc1ccccc1)CCCCC2 | -15%[57.1 µM] | 5%[57.1 µM] | ? | 13µM* | 0% | -3% | 15µM* | .
COc1cccc(-c2nn(-c3ccccc3)cc2CN(C)C(C)c2ccncn2)c1 (stereo not drawn) | 11%[57.1 µM] | 7%[57.1 µM] | -3% | -17% | 5% | -15% | . | .
Cc1ccc(SCc2ccc(C(=O)NCc3ccncc3)cc2)cc1 | 32% | 4% | 4% | 6% | -7% | -3% | . | .
NC(=O)c1cc2ccc(O)cc2oc1=NCc1ccccc1 | 64% | 387% | -14% | 2% | 17% | -5% | . | .
Cc1ccc(N(C(=O)CNC(=O)c2ccco2)C(C(=O)NC2CCCCC2)c2cccnc2)cc1C (stereo not drawn) | 8%[57.1 µM] | 0%[57.1 µM] | -4% | 5% | 11% | -6% | . | .
C=C(C)Cn1c(=O)c2c(nc3n2CCCN3Cc2ccccc2)n(C)c1=O | 10% | -3% | -15% | 24% | 16% | -5% | . | .
Cc1cc(=O)[nH]c(SCC(=O)Nc2nc(-c3ccccc3)cs2)n1 | -6% | -7% | 0% | -6% | -13% | -3% | . | .
Cc1ccc(Nc2cc(C)nc(NCc3ccccc3)n2)cc1 | 15%[57.1 µM] | -16%[57.1 µM] | 1% | 13µM* | -3% | -4% | 30µM* | i
Cc1ccc(NC(=S)NC(=O)c2sc3ccccc3c2Cl)c(C(=O)O)c1 | . | . | . | 16µM* | . | -3% | 53µM* | .
O=C(O)C(O)c1ccco1 (stereo not drawn) | -5% | -3% | -14% | 45µM* | ? | -15% | ? | i
